Assay results taken from PubChem BioAssay (NCI).
The panel holds about 79,000 compounds, 15% with a hit somewhere; the sample as a whole holds those more often. Values without a mark were called inactive. Active and inactive are the calls of the source. No stated cut-off is given here; in the data, active means growth inhibition above about 70%; inactive means the rest.

assay: NCI Yeast Anticancer Drug Screen. Data for the rad50 strain (AID 155);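 further: 0% = growth of vehicle-only cultures of the same strain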; settings: S. cerevisiae rad50 strain growth inhibition; at 33.0 µM; active compounds read high
Method in brief: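 Inhibition values express reduced yeast growth in compound-treated cultures relative to vehicle-treated controls.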

Compound	growth inhibition
CC(C)C(=O)CC(Sc1ccc(N)cc1)c1ccccc1 (stereo not given)	24%
CC(C)OP(=O)(OC(C)C)/C(Cl)=N/Nc1ccc([N+](=O)[O-])cc1	93% (active)
O=[N+]([O-])c1cc(Cl)ccc1S(=O)(=O)c1ccc(Cl)cc1[N+](=O)[O-]	90% (active)
CCCCCCNCCCNc1c2cc(OC)ccc2nc2cccc([N+](=O)[O-])c12	92% (active)
N#CCC(=O)N/N=C(\c1ccccc1)C(c1ccccc1)C1(O)C(=O)Nc2c(Cl)ccc(Cl)c21 (stereo not given)	15%
CN(C)CCNCCCNc1c2ccccc2nc2cccc([N+](=O)[O-])c12	88% (active)
CCC[CH2][Ge]([CH2]CCC)([CH2]CCC)[O]C(=O)C(O)c1ccccc1 (stereo not given)	90% (active)
COc1ccc(-c2cc(-c3cc(C)cc(Cl)c3O)nc3[nH]c(=S)[nH]c(=S)c23)cc1	11%
O=[N+]([O-])c1ccc(/C=C\c2ccc3c(c2)OCO3)c([N+](=O)[O-])c1	54%
O=C1c2ccccc2N2OC3(N4CCCC4)CCCCC3C12c1ccccc1 (stereo not given)	19%
CC(C)OC(=O)NNc1cc(Cl)ccc1Cl	36%
Cc1oc2ccccc2c(=O)c1Cn1nnc2ccccc21	13%
CC1(C)OC(=O)C(=Cc2ccc([N+](=O)[O-])s2)C(=O)O1	-6%
CCN(CC)CCCNc1ccc([N+](=O)[O-])c2nc3ccc(OC)cc3c(NCCCN(CC)CC)c12	4%
COc1cccc(/C=C2\S/C(=N/Nc3nc(-c4ccc([N+](=O)[O-])cc4)cs3)NC2=O)c1O	73% (active)
